# Reference: PMC8384837, “Expanding the binding specificity for RNA recognition by a PUF domain”
# Substitutions are numbered along the chain they refer to.
# Legend:
# Test in all cases: yeast three-hybrid, YBZ-1, SC-Leu-His + 0.5 mM 3-AT, 4 days
# Settings in all cases: tags: N-Gal4 AD-HA kept; label: inside an RPR1-promoter hybrid RNA with tandem MS2 sites; ssRNA
# PUM1 PUF domain R4-CFP = PUM1 PUF domain R4-CFP (Homo sapiens, UniProt Q14671 828-1176, N971C;H972F;Q975P)
# Procedure, shortened: (§1)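 Pumilio-1 PUF domain libraries, randomized at the three base-contacting residues of each repeat, were co-expressed with matching RNA elements from a centromeric plasmid in strain YBZ-1, which carries a LexA–MS2 coat fusion and a HIS3 reporter. Transformants grew for four days on SC-Leu (input) or on SC-Leu-His + 0.5 mM 3-AT (selection), and the repeat regions were PCR-amplified and Illumina-sequenced. The interaction score is the log change in variant frequency from input to selection. That logarithm is base 2, with a pseudocount of 1 where a variant was absent.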
# PUM1 PUF domain R6-FWL = molecular target: T1, PUM1 PUF domain R6-FWL (Homo sapiens, UniProt Q14671 828-1176, N1043F;Y1044W;Q1047L)
# T1 sequence: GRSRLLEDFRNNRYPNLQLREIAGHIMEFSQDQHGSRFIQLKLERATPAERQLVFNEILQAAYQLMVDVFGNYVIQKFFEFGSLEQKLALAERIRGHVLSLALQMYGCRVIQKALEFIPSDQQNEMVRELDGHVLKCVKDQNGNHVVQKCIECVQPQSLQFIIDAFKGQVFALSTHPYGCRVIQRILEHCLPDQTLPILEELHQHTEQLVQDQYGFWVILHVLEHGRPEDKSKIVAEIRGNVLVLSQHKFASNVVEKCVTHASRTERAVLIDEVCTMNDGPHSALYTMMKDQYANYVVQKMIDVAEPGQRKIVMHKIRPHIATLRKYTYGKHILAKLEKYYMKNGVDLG
# Procedure, shortened: as §1
# PUM1 PUF domain R3-VHW = PUM1 PUF domain R3-VHW (Homo sapiens, UniProt Q14671 828-1176, C935V;R936H;Q939W)
# Procedure, shortened: as §1
# PUM1 PUF domain R3-VWF = PUM1 PUF domain R3-VWF (Homo sapiens, UniProt Q14671 828-1176, C935V;R936W;Q939F)
# Procedure, shortened: as §1
# PUM1 PUF domain R5-KSL = PUM1 PUF domain R5-KSL (Homo sapiens, UniProt Q14671 828-1176, C1007K;R1008S;Q1011L)
# Procedure, shortened: as §1
# PUM1 PUF domain R8-LYA = PUM1 PUF domain R8-LYA (Homo sapiens, UniProt Q14671 828-1176, N1122L;Q1126A)
# Procedure, shortened: as §1
# PUM1 PUF domain R6-HRK = molecular target: T2, PUM1 PUF domain R6-HRK (Homo sapiens, UniProt Q14671 828-1176, N1043H;Y1044R;Q1047K)
# T2 sequence: T1 sequence with F216H, W217R, L220K
# Procedure, shortened: as §1
# PUM1 PUF domain R3-CRH = PUM1 PUF domain R3-CRH (Homo sapiens, UniProt Q14671 828-1176, Q939H)
# Procedure, shortened: as §1
# PUM1 PUF domain R3-RAS = PUM1 PUF domain R3-RAS (Homo sapiens, UniProt Q14671 828-1176, C935R;R936A;Q939S)
# Chain of PUM1 PUF domain R3-RAS (Q14671 828-1176 C935R/R936A/Q939S): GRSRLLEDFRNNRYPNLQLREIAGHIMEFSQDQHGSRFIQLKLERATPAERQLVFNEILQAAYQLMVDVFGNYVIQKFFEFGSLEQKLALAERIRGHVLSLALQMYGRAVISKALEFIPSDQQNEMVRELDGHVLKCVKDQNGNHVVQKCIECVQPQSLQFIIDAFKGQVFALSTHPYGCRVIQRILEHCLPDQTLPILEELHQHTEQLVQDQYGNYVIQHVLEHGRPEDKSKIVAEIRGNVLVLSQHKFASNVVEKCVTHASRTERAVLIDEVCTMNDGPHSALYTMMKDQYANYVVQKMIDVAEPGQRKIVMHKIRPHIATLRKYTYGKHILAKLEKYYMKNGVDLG
# Procedure, shortened: as §1
# PUM1 PUF domain R5-KPL = PUM1 PUF domain R5-KPL (Homo sapiens, UniProt Q14671 828-1176, C1007K;R1008P;Q1011L)
# Chain of PUM1 PUF domain R5-KPL (Q14671 828-1176 C1007K/R1008P/Q1011L): as the sequence (Q14671 828-1176 C935R/R936A/Q939S) above, with R108C, A109R, S112Q, C180K, R181P, Q184L counted along it
# Procedure, shortened: as §1
sequence,measurement,setting,value
GGCUAGAACUAGUGGAUCCCCCGGCGCCCGGCGGCUCGAGCCCGGGUAAGUGUACAUAGUCUGCAUGCCGCCGGGCGCCAUGCCUGCAGGUCGACUCUAGAAAACAUG,binding signal,PUM1 PUF domain R4-CFP,2.19 log2 enrichment (interaction score)
GGCUAGAACUAGUGGAUCCCCCGGCGCCCGGCGGCUCGAGCCCGGGUAAGUGAAAAUAGUCUGCAUGCCGCCGGGCGCCAUGCCUGCAGGUCGACUCUAGAAAACAUG,binding signal,PUM1 PUF domain R6-FWL,5.88 log2 enrichment (interaction score)
GGCUAGAACUAGUGGAUCCCCCGGCGCCCGGCGGCUCGAGCCCGGGUAAGUGUAAAUAGUCUGCAUGCCGCCGGGCGCCAUGCCUGCAGGUCGACUCUAGAAAACAUG,binding signal,PUM1 PUF domain R3-VHW,3.99 log2 enrichment (interaction score)
same,binding signal,PUM1 PUF domain R3-VWF,5.2 log2 enrichment (interaction score)
same,binding signal,PUM1 PUF domain R5-KSL,0.96 log2 enrichment (interaction score)
same,binding signal,PUM1 PUF domain R4-CFP,5.06 log2 enrichment (interaction score)
same,binding signal,PUM1 PUF domain R8-LYA,1.25 log2 enrichment (interaction score)
same,binding signal,PUM1 PUF domain R6-HRK,2.98 log2 enrichment (interaction score)
same,binding signal,PUM1 PUF domain R6-FWL,5.31 log2 enrichment (interaction score)
same,binding signal,PUM1 PUF domain R3-CRH,3.86 log2 enrichment (interaction score)
GGCUAGAACUAGUGGAUCCCCCGGCGCCCGGCGGCUCGAGCCCGGGUAAGUGUAAGUAGUCUGCAUGCCGCCGGGCGCCAUGCCUGCAGGUCGACUCUAGAAAACAUG,binding signal,PUM1 PUF domain R3-VWF,2.09 log2 enrichment (interaction score)
GGCUAGAACUAGUGGAUCCCCCGGCGCCCGGCGGCUCGAGCCCGGGUAAGCGUAAAUAGUCUGCAUGCCGCCGGGCGCCAUGCCUGCAGGUCGACUCUAGAAAACAUG,binding signal,PUM1 PUF domain R8-LYA,2.77 log2 enrichment (interaction score)
GGCUAGAACUAGUGGAUCCCCCGGCGCCCGGCGGCUCGAGCCCGGGUAAGUGUAAUUAGUCUGCAUGCCGCCGGGCGCCAUGCCUGCAGGUCGACUCUAGAAAACAUG,binding signal,PUM1 PUF domain R3-VWF,2.85 log2 enrichment (interaction score)
same,binding signal,PUM1 PUF domain R3-RAS,3.67 log2 enrichment (interaction score)
GGCUAGAACUAGUGGAUCCCCCGGCGCCCGGCGGCUCGAGCCCGGGUAAGUGUUAAUAGUCUGCAUGCCGCCGGGCGCCAUGCCUGCAGGUCGACUCUAGAAAACAUG,binding signal,PUM1 PUF domain R5-KSL,3.78 log2 enrichment (interaction score)
GGCUAGAACUAGUGGAUCCCCCGGCGCCCGGCGGCUCGAGCCCGGGUAAGUGUCAAUAGUCUGCAUGCCGCCGGGCGCCAUGCCUGCAGGUCGACUCUAGAAAACAUG,binding signal,PUM1 PUF domain R5-KPL,4.18 log2 enrichment (interaction score)
same,binding signal,PUM1 PUF domain R5-KSL,3.79 log2 enrichment (interaction score)
GGCUAGAACUAGUGGAUCCCCCGGCGCCCGGCGGCUCGAGCCCGGGUAAGUGUAUAUAGUCUGCAUGCCGCCGGGCGCCAUGCCUGCAGGUCGACUCUAGAAAACAUG,binding signal,PUM1 PUF domain R4-CFP,6.56 log2 enrichment (interaction score)
